Bioassay records: PubChem, National Center for Advancing Translational Sciences (NCATS)
Sampled rows, rich in hits. Any-hit rate of the full collection: about 0.87%.
EPAC2 ag: qHTS for Agonist of cAMP-regulated guanine nucleotide exchange factor 4 (EPAC2): primary screen; EPAC2 activation, biochemical qHTS; response scale: 100% = 6.5 mM cAMP response; actives 0.079% (n = 360,000); Rap guanine nucleotide exchange factor 4 (Homo sapiens), Q8WZA2; Potency, µM (highest dose often 154 µM), for the others: top-dose activation, hits mostly activators; also: potency is read from the fitted curve at half-maximal effect; nearly all actives have a fitted effect of over 50% in size
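qHTS, titration series. 100 nM EPAC2 / 250 nM Rap1B-BODIPY-GDP / 50 uM GDP; RT; ex 480/em 540 nm, 5-min reads to 30 min. Norm. to 6.5 mM cAMP = activation.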
EPAC1 agonist: qHTS for Agonist of cAMP-regulated guanine nucleotide exchange factor 3 (EPAC1): primary screen; AID 720707, 2013; Rap guanine nucleotide exchange factor 3 (Homo sapiens), O95398; EPAC1 agonist qHTS, biochemical assay; response scale: 100% = response to 6.5 mM cAMP; Potency, µM (top dose mostly 154 µM), for inactives: at the highest dose activation, hits mostly activators; actives 0.073% (n = 360,000); also: potency is read from the fitted curve at half-maximal effect; nearly all actives have a fitted effect of over 60% in size
Target sequence (O95398 whole entry, looked up): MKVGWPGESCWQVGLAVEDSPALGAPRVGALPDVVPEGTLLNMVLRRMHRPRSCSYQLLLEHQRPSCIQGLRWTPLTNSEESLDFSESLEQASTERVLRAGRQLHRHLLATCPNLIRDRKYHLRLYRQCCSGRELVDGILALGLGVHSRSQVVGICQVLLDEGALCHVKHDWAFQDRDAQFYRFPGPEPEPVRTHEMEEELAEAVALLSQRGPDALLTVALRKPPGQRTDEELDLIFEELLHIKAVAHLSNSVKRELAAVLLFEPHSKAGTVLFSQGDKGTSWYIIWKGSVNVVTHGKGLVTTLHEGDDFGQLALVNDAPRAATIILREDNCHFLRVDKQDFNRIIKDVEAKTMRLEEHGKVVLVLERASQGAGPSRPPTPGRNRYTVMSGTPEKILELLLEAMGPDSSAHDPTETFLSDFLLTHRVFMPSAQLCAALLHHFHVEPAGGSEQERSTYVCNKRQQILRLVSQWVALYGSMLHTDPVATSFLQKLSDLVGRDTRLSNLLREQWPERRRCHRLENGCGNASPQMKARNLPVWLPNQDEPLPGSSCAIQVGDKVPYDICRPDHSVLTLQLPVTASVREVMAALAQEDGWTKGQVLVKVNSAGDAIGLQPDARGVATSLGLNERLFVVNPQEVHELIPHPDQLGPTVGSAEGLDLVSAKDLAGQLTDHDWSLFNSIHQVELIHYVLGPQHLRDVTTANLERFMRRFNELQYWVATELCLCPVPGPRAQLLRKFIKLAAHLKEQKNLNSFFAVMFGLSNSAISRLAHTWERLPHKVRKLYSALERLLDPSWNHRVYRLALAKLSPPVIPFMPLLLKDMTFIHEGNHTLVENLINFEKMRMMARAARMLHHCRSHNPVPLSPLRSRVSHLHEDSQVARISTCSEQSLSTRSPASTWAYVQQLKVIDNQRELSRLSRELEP
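Compounds were pinned as a concentration titration into mixtures of EPAC1 (100 nM), BODIPY-GDP-loaded Rap1B (250 nM) and GDP (50 uM). After 5 min at room temperature, fluorescence was followed for 30 min; activity was scaled to 6.5 mM cAMP.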
EPAC2 antag: qHTS for Antagonist of cAMP-regulated guanine nucleotide exchange factor 2 (EPAC2): primary screen; Potency, µM (highest dose often 114 µM), inactives show top-dose activity, negative = inhibition, hits mostly inhibitors; AID 720708, 2013; actives 0.18% (n = 360,000); EPAC2 GEF exchange of Rap1B-BODIPY-GDP, fluorescence; also: potency is read from the fitted curve at half-maximal effect; % is scaled to controls: 0 for no effect and ±100 for the full control effect; nearly all actives have a fitted effect of over 45% in size
EPAC1 antagonist: qHTS for Antagonist of cAMP-regulated guanine nucleotide exchange factor 3 (EPAC1): primary screen. Rap guanine nucleotide exchange factor 3 (Homo sapiens), O95398. EPAC1 GEF assay, Rap1b-BODIPY-GDP exchange fluorescence. Potency, µM (doses to about 115 µM), for inactives: at the top dose activity change, negative = inhibition, most hits filed as inhibitors. actives 0.14% (n = 360,000);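 also: potency is read from the fitted curve at half-maximal effect; plate controls were vehicle for no effect and positive control for full effect; nearly all actives have a fitted effect of over 50% in size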
USP1 inh: Inhibitors of USP1/UAF1: Primary Screen; Ubiquitin carboxyl-terminal hydrolase 1 (Homo sapiens), O94782; recombinant USP1/UAF1, Ub-Rhodamine cleavage fluorescence; Potency, µM (highest dose often 57.1 µM), for the others: at the highest dose activity change, negative = inhibition, most hits filed as inhibitors; actives 0.23% (n = 390,000); AID 743255, 2014; also: potency is read from the fitted curve at half-maximal effect; % is scaled to controls: 0 for no effect and ±100 for the full control effect; nearly all actives have a fitted effect of over 60% in size
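USP1/UAF1 complex at 1 nM was preincubated with compound for 15 min at room temperature, then Ub-Rho substrate (150nM final) was added. Fluorescence (480/540 nm) was read kinetically, 6 reads every 60 seconds.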
Coupling enz: qHTS Assay for Inhibitors of Fructose-1,6-bisphosphate Aldolase from Giardia Lamblia: Coupling assay counterscreen | AID 2472, 2010 | coupling enzyme system counterscreen, AmpLite Red fluorescence | activity change, negative = inhibition, % at 58.2 µM, hits read low | actives 0.67% (n = 290,000); in the data active = activity change below about -30%; also: % is scaled to controls: 0 for no effect and ±100 for the full control effect
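Activity here indicates interference with the coupling reaction, not aldolase inhibition. Compounds at 57.5 uM final met coupling enzymes for 10 min at RT; substrate and AmpLite Red detection followed, with a 525/598 nm fluorescence read after 20 min.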
* hit, by the source's call; [ ] = another dose, or the depositor's remark. Unless noted, calls follow the shape of the dose curve; as a rule, active = well fitted curve in the direction sought with a large enough effect; inconclusive = small, poorly fitted or top-dose-only effect, or another doubt; inactive = no such curve, though single readings can be large; an effect the other way counts as inactive or inconclusive.

Results for COc1cc(NC(=O)c2cc3nc(-c4ccccc4)cc(-c4ccccc4)n3n2)cc(OC)c1OC ?
EPAC2 ag: 18%; EPAC1 agonist: 7%; EPAC2 antag: -15%; EPAC1 antagonist: 56µM*; USP1 inh: -13%

How did Cc1cc(/C=N/NC(N)=S)c(O)c(/C=N/NC(N)=S)c1 do in these assays?
EPAC2 ag: inconclusive; EPAC1 agonist: 40µM*; EPAC2 antag: 25%; EPAC1 antagonist: -13%; USP1 inh: inconclusive; Coupling enz: 0

Results for CCOCCc1nnc(NC(=O)c2cccc(F)c2)s1 ?
EPAC2 ag: -17%; EPAC1 agonist: -7%; EPAC2 antag: -1%; EPAC1 antagonist: -2%; USP1 inh: -14%; Coupling enz: 6

Results for C=CCN(CC=C)C(=S)Nc1ccc2nsnc2c1 ?
EPAC2 ag: 8%; EPAC1 agonist: -17%; EPAC2 antag: 4%; EPAC1 antagonist: -3%; USP1 inh: -13%; Coupling enz: -54*

What do the screens show for `CSc1nc(N(C)CCO)c2sc3nc(-c4ccco4)c4c(c3c2n1)CCC4`?
EPAC2 ag: 25%; EPAC1 agonist: -3%; EPAC2 antag: -14%; EPAC1 antagonist: 45µM*; USP1 inh: inconclusive; Coupling enz: 0

How did COc1cc2c(C(=O)c3ccccc3)c3c4c(cc(OC)c(OC)c4c2cc1OC)CCN3C do in these assays?
Coupling enz: -14

How did O=C1C(Cl)=C(NCCN2CCCCC2)C(=O)c2ccccc21 do in these assays?
EPAC2 ag: 12%; EPAC1 agonist: 5%; EPAC2 antag: 13%; EPAC1 antagonist: -5%; USP1 inh: 18µM*; Coupling enz: -37*

What do the screens show for `O=C(c1ccco1)N1N=C(c2cccs2)CC1c1ccccc1O` (stereo not given)?
EPAC2 ag: -4%; EPAC1 agonist: -2%; EPAC2 antag: 5%; EPAC1 antagonist: -10%; USP1 inh: -3%; Coupling enz: -1

How did Cc1cc(CSc2ccc(Cl)cc2)ccc1N do in these assays?
EPAC2 ag: 17%; EPAC1 agonist: 6%; EPAC2 antag: 16µM*; EPAC1 antagonist: -4%; USP1 inh: -23%

What do the screens show for `COc1ccc(NC(=O)c2cc3c(=O)n(Cc4cccs4)ccc3nc2C)cc1`?
USP1 inh: -22%

How did O=C(NC1(O)C(=O)c2ccccc2C1=O)c1c(Cl)cccc1Cl do in these assays?
EPAC2 ag: 29%; EPAC1 agonist: -3%; EPAC2 antag: inconclusive; EPAC1 antagonist: 50µM*; USP1 inh: 28µM*; Coupling enz: -17

What do the screens show for `O=C(CSc1nnc(CN2CCOCC2)n1-c1ccccc1)N1CCc2ccccc21`?
EPAC2 ag: 1%; EPAC1 agonist: 0%; EPAC2 antag: 4%; EPAC1 antagonist: 6%; USP1 inh: -19%; Coupling enz: 0

What do the screens show for `c1ccc(-c2nnc(-c3ccco3)o2)cc1`?
EPAC2 ag: -3%; EPAC1 agonist: -2%; EPAC2 antag: 6%; EPAC1 antagonist: 8%; USP1 inh: -12%; Coupling enz: 3

What do the screens show for `CCOc1cc2c(C#N)c(N3CCCC3)nc(N)c2c(N)n1`?
EPAC2 ag: -6%; EPAC1 agonist: -8%; EPAC2 antag: -9%; EPAC1 antagonist: 0%; USP1 inh: -26%

Results for S=C(NC1CCCCC1)N1CCN(c2ccccn2)CC1 ?
EPAC2 ag: 13%; EPAC1 agonist: -3%; EPAC2 antag: 0%; EPAC1 antagonist: -26%; USP1 inh: -5%; Coupling enz: -41*

What do the screens show for `N#Cc1c(C(F)(F)F)cc(C2CC2)nc1N1CCCC1`?
EPAC2 ag: 11%; EPAC1 agonist: 13%; EPAC2 antag: -1%; EPAC1 antagonist: 0%; USP1 inh: -9%; Coupling enz: -34*

How did CCCc1ccc(/C=C2\C(=O)c3ccccc3C(O)=C2C(=O)OCC)cc1 do in these assays?
Coupling enz: -37*

Results for CCCCCCCCN1[C@@H](CC(=O)O)c2cc(C(F)(F)F)ccc2S1(=O)=O ?
EPAC2 ag: -7%; EPAC1 agonist: -7%; EPAC2 antag: -28%; EPAC1 antagonist: -4%; USP1 inh: -14%

What do the screens show for `Cc1cccc(N(C)S(=O)(=O)c2cc3[nH]c(=O)c(=O)[nH]c3cc2C)c1`?
USP1 inh: -10%

What do the screens show for `CSc1nc2ccc(NC(=O)NC(=O)c3c(F)cccc3F)cc2s1`?
EPAC2 ag: 11%; EPAC1 agonist: 5%; EPAC2 antag: 3%; EPAC1 antagonist: 11%; USP1 inh: -4%; Coupling enz: 2

What do the screens show for `Cc1ccc2c(c1)NC(=O)C(CC(=O)NCCCN1CCN(c3cc(C)ccc3C)CC1)O2` (stereo not given)?
EPAC2 ag: 2%; EPAC1 agonist: 2%; EPAC2 antag: -9%; EPAC1 antagonist: inconclusive; USP1 inh: -8%; Coupling enz: 1

What do the screens show for `COC1=C(c2ccccc2)C(=O)c2ccccc2C1=O`?
EPAC2 ag: 9%; EPAC1 agonist: -1%; EPAC2 antag: -4%; EPAC1 antagonist: 23%; USP1 inh: 14µM*; Coupling enz: -33*

What do the screens show for `CC(C)(C)c1cc[n+](C2=C([O-])c3ccccc3C(=O)/C2=N\S(=O)(=O)c2cccs2)cc1`?
EPAC2 ag: 13%; EPAC1 agonist: 4%; EPAC2 antag: -3%; EPAC1 antagonist: -4%; USP1 inh: inconclusive; Coupling enz: -57*
